Laboratory results from the supplement of paper PMC12645437, “Orthogonal IMiD-Degron Pairs Induce Selective Protein Degradation in Cells” (ACS Chemical Biology, 2025).
Whole data set: some 8,300 sequences, median “log2 fold change of degron read counts, EGFP-low vs EGFP+ sorted cells (limma voom), compound-induced degradation” near -1.1, cut for the highest 2% near 3.2. The sample as a whole holds a higher share of the highest values than the screen did.

Biological target: T1, CRBN, Q96SW2
T1 chain: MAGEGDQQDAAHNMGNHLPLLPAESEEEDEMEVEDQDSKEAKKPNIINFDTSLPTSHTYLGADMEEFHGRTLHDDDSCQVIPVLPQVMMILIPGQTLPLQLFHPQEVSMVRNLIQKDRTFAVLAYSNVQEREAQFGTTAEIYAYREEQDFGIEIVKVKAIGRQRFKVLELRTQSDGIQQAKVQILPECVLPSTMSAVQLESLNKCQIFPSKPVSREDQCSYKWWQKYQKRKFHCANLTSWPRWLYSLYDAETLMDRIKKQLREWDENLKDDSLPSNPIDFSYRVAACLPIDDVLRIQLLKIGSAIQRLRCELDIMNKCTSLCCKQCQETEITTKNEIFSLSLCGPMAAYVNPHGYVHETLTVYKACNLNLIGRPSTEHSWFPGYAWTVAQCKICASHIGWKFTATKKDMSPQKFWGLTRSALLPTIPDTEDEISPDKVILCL
Test: log2 fold change of degron read counts, EGFP-low vs EGFP+ sorted cells (limma voom), compound-induced degradation; higher = more compound-induced degradation of the degron-EGFP fusion; degrons are variants of IKZF1/3 zinc finger 2; compound dose not given here
Details: Jurkat, 18 h

[1] = compound: compound 19 (5-tert-butyl-thalidomide)
[2] = compound: compound 22 (5-morpholino-thalidomide)
[3] = compound: compound 33 (diphenyl IMiD analogue)
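Note: pooled lentiviral library of zinc finger degron-EGFP fusions in mCherry-positive Jurkat cells, FACS-sorted after compound exposure, with degron abundance counted by next-generation sequencing.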

Sequence | log2 fold change of degron read counts [1] | log2 fold change of degron read counts [2] | log2 fold change of degron read counts [3] | log2 fold change of degron read counts (compound: thalidomide)
FWCNICGAGFTQKGNLLRHIKL [46F_47W_49N_50I_52G_53A_54G_55F_67L_, Q9UKT9] | 1.8 | 1.84 | 0.64 | -0.741
FTCDQCGAIFTQKGNLLRHIKL [46F_47T_49D_50Q_52G_53A_54I_55F_67L_, Q9UKT9] | -3.12 | -2.8 | -2.46 | -2.63
LTCEICGFFCTQKGNLLRHIKL [46L_47T_49E_50I_52G_53F_54F_55C_67L_, Q9UKT9] | 0.0809 | 0.0956 | 0.606 | 0.98
FFCNICGAKFTQKGNLLRHIKL [46F_47F_49N_50I_52G_53A_54K_55F_67L_, Q9UKT9] | 1.77 | 1.78 | 0.0329 | -0.6
FQCNVCGAGFTQKGNLLRHIKL [46F_47Q_49N_50V_52G_53A_54G_55F_67L_, Q9UKT9] | -0.572 | -0.754 | -0.58 | 1.66
FQCNQCGRQFTQKGNLLRHIKL [46F_47Q_49N_50Q_52G_53R_54Q_55F_67L_, Q9UKT9] | -3.25 | -3.61 | -3.19 | -2.34
FKCDQCGAQFTQKGNLLRHIKL [46F_47K_49D_50Q_52G_53A_54Q_55F_67L_, Q9UKT9] | -2.9 | -3.7 | -3.4 | -3.16
FECDQCGANFTQKGNLLRHIKL [46F_47E_49D_50Q_52G_53A_54N_55F_67L_, Q9UKT9] | -3.58 | -4.58 | -1.92 | -1.86
FACEQCGAFFTQKGNLLRHIKL [46F_47A_49E_50Q_52G_53A_54F_55F_67L_, Q9UKT9] | -1.43 | -2.96 | -2.14 | -2.45
FVCDVCGAQFTQKGNLLRHIKL [46F_47V_49D_50V_52G_53A_54Q_55F_67L_, Q9UKT9] | -1.63 | 0.889 | 1.87 | 0.809
FWCDVCGAQFTQKGNLLRHIKL [46F_47W_49D_50V_52G_53A_54Q_55F_67L_, Q9UKT9] | 2.68 | 3.85 | 1.36 | -0.531
FECDVCGAQFTQKGNLLRHIKL [46F_47E_49D_50V_52G_53A_54Q_55F_67L_, Q9UKT9] | -2.41 | -2.69 | -1.62 | -0.629
FYCDVCGAQFTQKGNLLRHIKL [46F_47Y_49D_50V_52G_53A_54Q_55F_67L_, Q9UKT9] | 2.41 | 3.24 | 1.63 | -0.781
FQCDVCGAQFTQKGNLLRHIKL [46F_47Q_49D_50V_52G_53A_54Q_55F_67L_, Q9UKT9] | -1.59 | 0.635 | 0.642 | 2.41
FHCDVCGAQFTQKGNLLRHIKL [46F_47H_49D_50V_52G_53A_54Q_55F_67L_, Q9UKT9] | -0.281 | 0.385 | -0.661 | -1.69
FGCPQCGAFFTQKGNLLRHIKL [46F_47G_49P_50Q_52G_53A_54F_55F_67L_, Q9UKT9] | -0.126 | -1.28 | 2.09 | -1.62
FRCSVCGHMFTQKGNLLRHIKL [46F_47R_49S_50V_52G_53H_54M_55F_67L_, Q9UKT9] | -2.17 | -2.3 | -2.41 | -2.23
FVCNVCGAWFTQKGNLLRHIKL [46F_47V_49N_50V_52G_53A_54W_55F_67L_, Q9UKT9] | -2.28 | -1.99 | -1.2 | -1.25
LTCNQCGFLCTQKGNLLRHIKL [46L_47T_49N_50Q_52G_53F_54L_55C_67L_, Q9UKT9] | -2.17 | -2.63 | -2.25 | -1.91
FACPVCGAGFTQKGNLLRHIKL [46F_47A_49P_50V_52G_53A_54G_55F_67L_, Q9UKT9] | 3.42 | 1.04 | 0.678 | 0.677
FHCPVCGAGFTQKGNLLRHIKL [46F_47H_49P_50V_52G_53A_54G_55F_67L_, Q9UKT9] | 2.85 | 1.03 | 2.35 | -0.326
FQCPVCGAGFTQKGNLLRHIKL [46F_47Q_49P_50V_52G_53A_54G_55F_67L_, Q9UKT9] | 2.21 | 2.03 | 1.81 | 3.38
FGCPVCGAGFTQKGNLLRHIKL [46F_47G_49P_50V_52G_53A_54G_55F_67L_, Q9UKT9] | 3.26 | 1.13 | 2.32 | 0.332
FVCPVCGAGFTQKGNLLRHIKL [46F_47V_49P_50V_52G_53A_54G_55F_67L_, Q9UKT9] | 0.554 | 2.67 | 1.71 | 2.79
FFCPVCGAGFTQKGNLLRHIKL [46F_47F_49P_50V_52G_53A_54G_55F_67L_, Q9UKT9] | 3.15 | 2.03 | 1.8 | 0.528
FRCPVCGAGFTQKGNLLRHIKL [46F_47R_49P_50V_52G_53A_54G_55F_67L_, Q9UKT9] | 2.32 | 1.95 | 2.25 | 1.72
FCCPVCGAGFTQKGNLLRHIKL [46F_47C_49P_50V_52G_53A_54G_55F_67L_, Q9UKT9] | 2.96 | 1.65 | 1.8 | 1.26
FYCPVCGAGFTQKGNLLRHIKL [46F_47Y_49P_50V_52G_53A_54G_55F_67L_, Q9UKT9] | 3.05 | 2.07 | 2.22 | -0.0832
